Test results published in PubChem BioAssay AID588489 (Sanford-Burnham Center for Chemical Genomics, 2011).
Out of some 360,000 compounds screened, about 1,300 (0.36%) were called active. No stated cut-off is given here; in the data, active means inhibition above about 35% (passing the limit was not always enough); inactive means the rest. Only a selection was taken, and actives are over-represented in it overall.

Target: Polyadenylate-binding protein 1 (Homo sapiens) (UniProt P11940)
Test: inhibitors of PABP1 MLLE–PAM2 peptide binding, primary screen, biochemical, fluorescence polarization, FITC-PAM2, GST-MLLE (AID 588489);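 further: plate controls were DMSO wells with GST-MLLE for no effect and wells lacking GST-MLLE protein for full effect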
Details: at 20 µM, hits give high values

Polyadenylate-binding protein 1 (Homo sapiens), sequence (P11940 whole entry, looked up): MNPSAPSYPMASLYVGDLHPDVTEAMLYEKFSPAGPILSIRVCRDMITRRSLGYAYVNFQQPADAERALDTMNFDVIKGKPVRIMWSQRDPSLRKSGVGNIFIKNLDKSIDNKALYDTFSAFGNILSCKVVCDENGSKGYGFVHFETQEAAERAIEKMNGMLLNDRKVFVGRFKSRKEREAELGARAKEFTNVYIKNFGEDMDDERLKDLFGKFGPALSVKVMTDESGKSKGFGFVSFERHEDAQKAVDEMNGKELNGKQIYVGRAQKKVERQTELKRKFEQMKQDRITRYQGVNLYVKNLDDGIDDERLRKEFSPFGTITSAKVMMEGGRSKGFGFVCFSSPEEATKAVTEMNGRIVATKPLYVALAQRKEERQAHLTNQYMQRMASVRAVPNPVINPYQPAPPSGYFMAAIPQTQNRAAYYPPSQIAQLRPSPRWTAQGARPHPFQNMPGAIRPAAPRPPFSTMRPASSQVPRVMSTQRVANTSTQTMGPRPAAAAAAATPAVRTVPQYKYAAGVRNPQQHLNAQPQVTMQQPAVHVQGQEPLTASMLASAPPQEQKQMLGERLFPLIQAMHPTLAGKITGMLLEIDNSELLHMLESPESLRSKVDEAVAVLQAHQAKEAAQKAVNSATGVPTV

Compound	inhibition
CC(C)N(C(=O)Cn1cc(SCC(=O)N2CCCC2)c2ccccc21)C(C)C	-0.1% (inactive)
O=C(Cc1ccc(F)cc1)N1CCN=C1SCc1cccc([N+](=O)[O-])c1	-6.14% (inactive)
CCCCOc1ccc(C(=O)NCC(=O)OCC(=O)N2CCN(S(=O)(=O)c3ccc(C)cc3C)CC2)cc1	-5.79% (inactive)
Cc1cc(C(F)F)n2nc(C(=O)Nc3ccc(S(=O)(=O)NC45CC6CC(CC(C6)C4)C5)cc3)nc2n1	0.98% (inactive)
Cc1ccc(OCC(=O)Nc2ccccc2C(=O)NC2CC2)cc1C	8.8% (inactive)
CC(=O)Nc1ccc(NC(=O)C(NS(=O)(=O)c2ccc3c(c2)OCCO3)C(C)C)cc1 (stereo not drawn)	1.54% (inactive)
CC1(C(=O)NS(=O)(=O)Cc2cccc(Cl)c2)CCN1C(=O)Cc1ccccc1 (stereo not drawn)	-3.36% (inactive)
CN(C)CCCNC(=S)N1CCN(c2nc(-c3ccccc3)cs2)CC1	-128% (inactive)
O=C(C(Cl)Cl)N1CCN(c2ccccn2)CC1	-10.9% (inactive)
CCN(CC)S(=O)(=O)c1ccc(N2CCOCC2)c(NC(=O)C(C)Oc2ccc(F)cc2)c1 (stereo not drawn)	3.55% (inactive)
CC(C)c1cc(C(=O)N/N=C/c2ccoc2)c(O)c(C(C)C)c1	-7.21% (inactive)
Cc1n[nH]c(=O)c2c(NC(=O)CSc3ccccc3F)oc(C)c12	25.1% (inactive)
O=C(CN1C(=O)COc2ccc(Cl)cc21)N1CCOCC1	8.9% (inactive)
O=C(COC(=O)/C=C/c1nc2ccccc2s1)Nc1ccccc1Oc1ccccc1	-5.84% (inactive)
COc1ccc(NS(=O)(=O)c2ccc(F)cc2F)cn1	-1.17% (inactive)
O=C1CSC2=NCN(c3ccccc3)CN12	-6.21% (inactive)
CCOCc1nnc(NC(=O)CCC2CCCCC2)s1	-2.53% (inactive)
O=C(O)C1CCCN1c1nc(Cl)ccc1[N+](=O)[O-] (stereo not drawn)	51.9% (active)
NC(=S)c1ccc(C(N)=S)o1	37.7% (active)
COc1ccc(Cl)cc1-n1c(=S)sc2c(=O)n(-c3ccc(F)cc3)c(SCC(=O)O)nc21	43.8% (active)
Cc1cc(-c2csc(N)n2)c(C)n1-c1ccccc1	-12.2% (inactive)

Compound	inhibition
CCN(CC)C(=O)COc1coc(CN2CCN(Cc3ccccc3)CC2)cc1=O	9.67% (inactive)
COCCn1c(N)c(N(Cc2ccccc2)C(=O)C2CCCCC2)c(=O)[nH]c1=O	-2.43% (inactive)
NC(CSC12CC3CC(CC(C3)C1)C2)C(=O)O (stereo not drawn)	11.7% (inactive)
Cn1cnnc1SCc1nnc(-c2ccccc2Br)o1	-6.49% (inactive)
O=S(=O)(NCc1ccccn1)c1ccc(Br)s1	-6.68% (inactive)
Cc1cc([N+](=O)[O-])nn1CCCC(=O)Nc1cccnc1Cl	2.45% (inactive)
COc1ccccc1-c1cc(NC(C)=O)c2ncc(-c3ccc(F)cc3)n2c1	-10.4% (inactive)
O=C1N=C2SCCN2/C1=C\c1c(Cl)cccc1Cl	38.4% (active)
CCN(CC(=O)Nc1ccc(NC(C)=O)cc1)C(=O)CSC(=S)N1CCCC1	5.05% (inactive)
COc1ccc(N/N=C2/CCCCC2=O)cc1	44.5% (active)
Cc1csc(NC(=S)Nc2cccc(Cl)c2)n1	35.5% (active)
O=C(c1ccc(F)cc1)n1c(=S)nc2ccccn21	39% (active)
COc1cc(C(=S)N2CCOCC2)ccc1O	38.4% (active)
O=C(c1ccc(F)cc1)N1CCC(n2nnc3ccccc32)CC1	-6.3% (inactive)
O=C(Cc1ccc(Br)cc1)N1CCN(c2ccccn2)CC1	61.7% (active)
CC[N+]1(CC)CC2=Cc3ccccc3CC2C1 (stereo not drawn)	-5.91% (inactive)
COc1ccc(C(c2nnnn2C2CCCC2)N2CCN(C/C=C/c3ccccc3)CC2)cc1 (stereo not drawn)	9.42% (inactive)
Cc1ccc(C)c(NC(=S)NNC(=S)Nc2ccc(C(C)C)cc2)c1	30.8% (inactive)
O=C(Cc1ccccc1Cl)N1CCN(c2ccccn2)CC1	-6.28% (inactive)
CCOC(=O)C1CCCCN1Cc1ccc(OC)c(OC)c1OC (stereo not drawn)	0.49% (inactive)
O=C1NCCn2nc3ccccc3c21	0.33% (inactive)

Compound	inhibition
CCOC(=O)Cc1cc(=O)[nH]c(/N=C(\N)Nc2ccc(OC)cc2)n1	3.52% (inactive)
O=C1c2ccccc2C2=Nc3ccccc3SC(c3ccccc3F)C12 (stereo not drawn)	-2.44% (inactive)
Cc1cccc(OCCNC(=S)NC(=O)c2cccnc2)c1	22% (inactive)
Cc1cccc(NC(=S)Nc2ccc(Cl)c(Cl)c2)c1	37.8% (active)
OC(c1ccc(Cl)cc1)C(CN1CCOCC1)c1ccccc1 (stereo not drawn)	-5.53% (inactive)
O=C(Nc1cc(S(=O)(=O)Nc2ccc(Cl)cc2)ccc1O)c1ccc(F)cc1F	-7.73% (inactive)
C=CCn1c(SCC(=O)NCc2ccccc2)nnc1-c1cc(Br)ccc1O	-75.9% (inactive)
CCc1noc(C)c1C(=O)N1CCCC(N2CCN(c3ccc(F)cc3)CC2)C1 (stereo not drawn)	-6.88% (inactive)
COCCN(C(=O)c1ccccc1F)c1c(N)n(Cc2ccccc2)c(=O)[nH]c1=O	-9.82% (inactive)
O=C(CSc1ccccc1)Nc1cc(Cl)ccc1Oc1ccccc1	6.51% (inactive)
O=S(=O)(c1ccc(F)cc1)N1CC=C(c2ccccc2)CC1	-8.32% (inactive)
CCc1nc2cccnc2n1-c1ccc(C(=O)O)cc1	58.3% (active)
COC(=O)c1c(C)[nH]c(C)c1-c1ccc([N+](=O)[O-])cc1	-2.95% (inactive)
CCOc1cc(C(=S)N2CCOCC2)ccc1O	20.9% (inactive)
Cc1cccc(-n2c(N)c(C(=O)N3CCN(C)CC3)sc2=S)c1	3.33% (inactive)
O=C(NC(=S)Nc1ncccn1)c1ccccc1Br	42.1% (active)
O=C(NCc1cc(F)cc(C(F)(F)F)c1)C1CCC(=O)N(C2CCCC2)C1 (stereo not drawn)	2.19% (inactive)
O=C(c1ccc(Cn2cc([N+](=O)[O-])cn2)o1)N1CCCC1	-7% (inactive)
Cc1cc(C)cc(C(=O)N2CCN=C2SCc2ccc([N+](=O)[O-])cc2)c1	34.7% (inactive)
CS(=O)(=O)N(CC(=O)N/N=C/c1ccccn1)c1ccc(Oc2ccccc2)cc1	1.62% (inactive)
Cc1cccc(NC(=O)NC(=S)NC(=O)c2ccccc2)c1	41.9% (active)
